In PubChem BioAssay (NCATS):
Inconclusive results are not listed. Entries that show only a call come without a potency. The source made the active and inactive calls. Unless noted, the call rests on the fitted dose curve; in most records, active means well fitted curve in the direction sought with a large enough effect; inconclusive means small, poorly fitted or top-dose-only effect, or another doubt; inactive means no such curve, though single readings can be large; an effect the other way counts as inactive or inconclusive.

Assays:
[1] = Validation screen for small molecules that induce genotoxicity in human embryonic kidney (HEK293T) cells expressing luciferase-tagged ELG1 (AID 493106); further: potency means the concentration at half of the fitted maximal effect
How it was run: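 ELG1-luciferase reporter readout (ONE-Glo, 30 min, room temperature) after 16 hr compound treatment at 37 °C of HEK293T cells at 2,000 per well. Rising luminescence flags genotoxic stress.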

[2] = biological target: ATPase family AAA domain-containing protein 5 (Homo sapiens) (UniProt Q96QE3); assay: Validation screen for small molecules that inhibit ELG1-dependent DNA repair in human embryonic kidney (HEK293T) cells expressing luciferase-tagged ELG1 (AID 493107); further: nearly all actives have a fitted effect of over 70% in size; further: potency means the concentration at half of the fitted maximal effect
How it was run: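 Luciferase read-out, ONE-Glo, 30 min at room temperature, follows 16 h co-exposure at 37 C of compound and the DNA-damaging agent 5-fluorouridine. Cells: HEK293T with ELG1-luciferase fusion, 2,000 per well, DMSO as vehicle.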

[3] = biological target: Thyrotropin-releasing hormone receptor (Homo sapiens) (UniProt P34981); assay: qHTS for Small Molecule Agonists and Allosteric Enhancers of Human TRH Receptor: Validation Screen for Agonists (AID 493127;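 active means calcium activation more than 3 SD above the typical response in the agonist read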;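 further: intracellular calcium rise by fluo-8 fluorescence before TRH EC20 addition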); settings: TRH receptor agonist cell assay; at 2 µM; stronger effect = higher value
How it was run: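 Compound-evoked intracellular calcium release in fluo-8-loaded TRHR cells, read kinetically on FDSS (Ex 480/Em 530, 1 s/cycle) after 23 nL pintool transfer. Agonist phase preceded 10 nM TRH EC20 addition.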

[4] = Nrf2 qHTS screen for inhibitors: Validation (AID 493153; active means well fitted inhibition curve with a large enough effect in the main read-out, with a control signal flat, not every such curve was filed as active; further: potency means the concentration at half of the fitted maximal effect); settings: Potency: luciferase luminescence; viability change: measured here: cytotoxicity max response
How it was run: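 Concentration-response on A549 ARE_Fluc reporter cells exposed 18-24 h at 37 C, 5% CO2. Cytotoxicity read first by CellTiter-Fluor fluorescence (Ex 405/Em 525), then Nrf2 inhibition by BugLite luminescence after 15 min.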

[5] = qHTS for Inhibitors of Cell Surface uPA Generation: Validation Assay (AID 493164);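 further: RAW 264.7 macrophage cells exposed to compound for 18 h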
How it was run: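 ATP-Lite luminescence read-out: ATP remains high when uPA activity-dependent LF translocation into the cytoplasm is blocked. RAW 264.7 cells, 18 h compound exposure at 37 C; 7-point titration, 2.45 nM to 38.3 uM final.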

[6] = biological target: Galactokinase (Homo sapiens) (UniProt P51570); assay: qHTS Validation Assay for Inhibitors of Human Galactokinase (GALK) (AID 493189)
How it was run: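 GALK (5 nM) with 35 uM ATP and 100 uM galactose in HEPES pH 8.0 with MgCl2, NaCl, DTT and BSA. Reaction ran 1 h at room temperature. Residual ATP read by Kinase-Glo Plus luminescence.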

[7] = Validation screen for small molecules that induce DNA re-replication in SW480 colon adenocarcinoma cells (AID 504364)
How it was run: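 Image-based DNA content read-out: Hoechst stain 40 min, total nuclear fluorescence intensity (ex 405 nm, em 500-530 nm) after 48 h compound exposure of 250 SW480 cells/well at 37 C, 5% CO2, versus DMSO vehicle.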

[8] = biological target: Peptidyl-prolyl cis-trans isomerase NIMA-interacting 1 (Homo sapiens) (UniProt Q13526); assay: qHTS Validation Assay to Find Inhibitors of Pin1 (AID 504536; active means well fitted inhibition curve with a large enough effect in the polarisation, with a control signal flat, not every such curve was filed as active; the % refers to the polarisation)
How it was run: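 Fluorescence polarization competition: compounds (titration) displace HiFluor-488-labeled Pin1-1b peptide from Pin1 (0.3 uM final) in pH 7.5 HEPES buffer with DTT, 10 min at room temperature; %Activity normalized to no-enzyme wells, curves fitted.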

[9] = biological target: Phosphoglycerate kinase, glycosomal (Trypanosoma brucei brucei) (UniProt P07378); assay: qHTS Validation Assay to Find Inhibitors of Phosphoglycerate Kinase (AID 504547)
How it was run: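 In TEA buffer (100mM, pH 7.6) containing 5mM MgCl2 and 0.01% Tween-20, the GAPDH-coupled PGK reaction proceeded for 60 minutes at room temperature before a single luminescence reading using Kinase-Glo Plus.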

[10] = biological target: phosphoglycerate mutase (Leishmania major) (UniProt Q4Q090); assay: qHTS Validation Assay to Find Inhibitors of Phosphoglycerate Mutase (AID 504548); further: series mostly up to about 58 µM
How it was run: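 Lm PGAM 1.25nM final; 100 mM TEA pH 7.6, 5 mM MgCl2, 0.01% Tween-20; 45 min RT; Kinase-GloPlus, 10 min; end-point luminescence. Enzyme-free wells as negative controls.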

Sequence of Galactokinase (Homo sapiens) (P51570 whole entry, looked up): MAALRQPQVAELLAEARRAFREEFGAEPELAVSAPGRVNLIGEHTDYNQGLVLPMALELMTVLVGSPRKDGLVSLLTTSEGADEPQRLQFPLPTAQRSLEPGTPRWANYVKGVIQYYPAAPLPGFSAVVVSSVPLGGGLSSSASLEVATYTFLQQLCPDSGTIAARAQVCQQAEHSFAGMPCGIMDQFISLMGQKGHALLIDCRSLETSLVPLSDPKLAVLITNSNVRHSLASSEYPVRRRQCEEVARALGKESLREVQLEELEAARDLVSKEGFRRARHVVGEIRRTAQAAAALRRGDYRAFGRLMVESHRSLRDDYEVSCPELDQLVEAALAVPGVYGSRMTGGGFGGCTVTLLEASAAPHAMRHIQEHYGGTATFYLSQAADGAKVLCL
Sequence of Peptidyl-prolyl cis-trans isomerase NIMA-interacting 1 (Homo sapiens) (Q13526 whole entry, looked up): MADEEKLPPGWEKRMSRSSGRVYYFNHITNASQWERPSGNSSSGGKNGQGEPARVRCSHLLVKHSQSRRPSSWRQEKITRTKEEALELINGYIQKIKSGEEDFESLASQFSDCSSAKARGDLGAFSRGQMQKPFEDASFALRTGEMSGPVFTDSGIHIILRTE
Sequence of Phosphoglycerate kinase, glycosomal (Trypanosoma brucei brucei) (P07378 whole entry, looked up): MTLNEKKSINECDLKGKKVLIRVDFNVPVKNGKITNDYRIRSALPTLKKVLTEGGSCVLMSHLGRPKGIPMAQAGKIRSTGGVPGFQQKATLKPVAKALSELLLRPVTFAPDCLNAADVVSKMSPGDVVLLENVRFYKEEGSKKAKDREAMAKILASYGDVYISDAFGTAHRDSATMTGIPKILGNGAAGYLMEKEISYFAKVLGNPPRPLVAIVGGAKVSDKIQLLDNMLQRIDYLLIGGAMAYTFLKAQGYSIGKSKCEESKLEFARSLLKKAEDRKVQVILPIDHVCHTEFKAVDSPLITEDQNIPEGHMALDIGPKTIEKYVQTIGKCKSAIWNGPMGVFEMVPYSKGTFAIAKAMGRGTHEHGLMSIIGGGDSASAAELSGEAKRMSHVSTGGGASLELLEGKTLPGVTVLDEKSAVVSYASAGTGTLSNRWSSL
Sequence of phosphoglycerate mutase (Leishmania major) (Q4Q090 1-553): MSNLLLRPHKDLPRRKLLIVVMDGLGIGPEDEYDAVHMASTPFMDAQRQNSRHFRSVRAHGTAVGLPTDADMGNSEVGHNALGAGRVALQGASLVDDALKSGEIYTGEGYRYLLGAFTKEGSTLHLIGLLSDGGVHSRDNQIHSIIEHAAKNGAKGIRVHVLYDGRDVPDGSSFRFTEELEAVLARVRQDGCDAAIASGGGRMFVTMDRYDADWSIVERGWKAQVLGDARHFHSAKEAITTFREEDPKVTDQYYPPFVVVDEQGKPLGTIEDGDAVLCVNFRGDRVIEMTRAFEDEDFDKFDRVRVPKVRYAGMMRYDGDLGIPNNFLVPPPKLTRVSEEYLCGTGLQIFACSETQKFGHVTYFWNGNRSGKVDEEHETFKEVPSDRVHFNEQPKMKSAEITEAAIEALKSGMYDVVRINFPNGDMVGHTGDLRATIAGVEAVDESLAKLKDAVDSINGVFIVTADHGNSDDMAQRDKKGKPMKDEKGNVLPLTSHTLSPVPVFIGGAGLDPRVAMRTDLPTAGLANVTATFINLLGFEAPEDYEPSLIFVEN
Sequence of ATPase family AAA domain-containing protein 5 (Homo sapiens) (Q96QE3 whole entry, looked up, the tested form may be a part): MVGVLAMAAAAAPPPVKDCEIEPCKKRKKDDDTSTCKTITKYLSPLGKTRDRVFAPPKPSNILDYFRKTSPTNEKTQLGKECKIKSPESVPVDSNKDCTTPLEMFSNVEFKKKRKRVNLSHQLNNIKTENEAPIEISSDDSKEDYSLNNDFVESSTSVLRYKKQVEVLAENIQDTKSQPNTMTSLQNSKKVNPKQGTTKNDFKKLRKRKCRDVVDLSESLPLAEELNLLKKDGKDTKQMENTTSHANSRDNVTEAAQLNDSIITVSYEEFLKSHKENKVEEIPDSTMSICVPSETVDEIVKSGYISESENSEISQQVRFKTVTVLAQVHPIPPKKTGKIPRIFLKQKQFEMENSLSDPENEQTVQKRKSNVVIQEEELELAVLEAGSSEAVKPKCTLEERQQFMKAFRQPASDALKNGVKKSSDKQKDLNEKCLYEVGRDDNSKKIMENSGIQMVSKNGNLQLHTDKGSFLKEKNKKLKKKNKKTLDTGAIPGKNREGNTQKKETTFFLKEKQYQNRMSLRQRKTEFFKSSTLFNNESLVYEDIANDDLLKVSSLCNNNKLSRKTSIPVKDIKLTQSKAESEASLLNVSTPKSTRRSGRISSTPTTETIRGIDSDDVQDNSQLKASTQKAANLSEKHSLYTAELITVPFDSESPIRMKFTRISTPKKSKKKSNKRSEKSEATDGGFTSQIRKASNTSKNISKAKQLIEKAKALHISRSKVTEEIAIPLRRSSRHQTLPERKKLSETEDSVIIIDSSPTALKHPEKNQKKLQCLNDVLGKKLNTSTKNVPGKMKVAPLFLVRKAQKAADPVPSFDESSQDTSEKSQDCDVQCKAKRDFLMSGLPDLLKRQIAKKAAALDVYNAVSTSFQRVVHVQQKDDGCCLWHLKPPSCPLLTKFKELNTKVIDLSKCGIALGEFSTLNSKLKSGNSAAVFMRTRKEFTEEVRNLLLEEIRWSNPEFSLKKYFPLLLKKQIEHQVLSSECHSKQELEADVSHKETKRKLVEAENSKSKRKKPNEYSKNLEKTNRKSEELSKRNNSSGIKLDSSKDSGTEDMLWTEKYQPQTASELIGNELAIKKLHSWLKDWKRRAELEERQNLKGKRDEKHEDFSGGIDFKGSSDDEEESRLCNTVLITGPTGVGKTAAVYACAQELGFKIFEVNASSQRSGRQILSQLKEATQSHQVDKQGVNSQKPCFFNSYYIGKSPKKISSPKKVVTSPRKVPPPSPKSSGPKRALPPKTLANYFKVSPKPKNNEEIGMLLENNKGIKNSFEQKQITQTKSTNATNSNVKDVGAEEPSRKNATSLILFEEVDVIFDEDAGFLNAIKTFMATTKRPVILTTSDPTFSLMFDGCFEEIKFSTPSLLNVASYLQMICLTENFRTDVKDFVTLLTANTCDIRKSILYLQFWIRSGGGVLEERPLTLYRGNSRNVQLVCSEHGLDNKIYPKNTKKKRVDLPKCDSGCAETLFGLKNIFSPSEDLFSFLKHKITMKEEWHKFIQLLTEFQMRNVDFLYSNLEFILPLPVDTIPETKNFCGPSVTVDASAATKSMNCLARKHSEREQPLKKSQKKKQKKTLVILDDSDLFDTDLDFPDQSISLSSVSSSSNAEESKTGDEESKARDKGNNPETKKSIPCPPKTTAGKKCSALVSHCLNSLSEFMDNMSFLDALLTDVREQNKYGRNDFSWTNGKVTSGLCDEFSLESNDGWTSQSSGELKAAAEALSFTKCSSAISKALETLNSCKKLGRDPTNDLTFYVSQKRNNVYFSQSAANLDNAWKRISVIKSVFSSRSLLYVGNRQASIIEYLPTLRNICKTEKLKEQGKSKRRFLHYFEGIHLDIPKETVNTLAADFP
Sequence of Thyrotropin-releasing hormone receptor (Homo sapiens) (P34981 whole entry, looked up): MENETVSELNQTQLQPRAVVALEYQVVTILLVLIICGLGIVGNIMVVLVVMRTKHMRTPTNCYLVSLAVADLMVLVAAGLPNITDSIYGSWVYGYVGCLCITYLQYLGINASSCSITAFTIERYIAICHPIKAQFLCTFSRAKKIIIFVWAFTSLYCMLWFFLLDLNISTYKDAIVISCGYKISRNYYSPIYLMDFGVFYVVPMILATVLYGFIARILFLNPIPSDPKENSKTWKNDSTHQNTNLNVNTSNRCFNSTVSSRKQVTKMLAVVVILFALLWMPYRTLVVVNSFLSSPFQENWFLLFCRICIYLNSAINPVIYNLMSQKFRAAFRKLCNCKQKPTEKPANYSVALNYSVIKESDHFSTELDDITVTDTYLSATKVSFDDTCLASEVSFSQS

Row | Compound | Potency [1] | Potency [2] | activation [3] | Potency [4] | viability change [4] | outcome [5] | outcome [6] | outcome [7] | outcome [8] | outcome [9] | outcome [10]
1 | Cc1[nH]c(=O)c(C#N)cc1-c1ccncc1 | inactive | inactive | 0.562% (inactive) | inactive | -4.04% | inactive | inactive | inactive | inactive | inactive | inactive
2 | O=C1CCC(N2C(=O)c3ccccc3C2=O)C(=O)N1 (stereo not given) | inactive | inactive | 0.188% (inactive) | inactive | -1.75% | inactive | inactive | inactive | inactive | inactive | inactive
3 | Nc1ncnc2nc(-c3ccc(N4CCOCC4)nc3)cc(-c3cccc(Br)c3)c12 | inactive | 4.11 µM (active) |  |  |  | inactive |  |  | inactive | inactive | inactive
4 | CCn1cc(C(=O)O)c(=O)c2cc(F)c(N3CCNC(C)C3)c(F)c21 (stereo not given) | inactive | inactive |  | inactive | -3.76% | inactive | inactive | inactive |  | inactive | inactive
5 | CC(=O)Oc1ccccc1C(=O)O | inactive | inactive |  | inactive | -7.95% | inactive | inactive | inactive | inactive | inactive | inactive
6 | O=C(O)COCCN1CCN(C(c2ccccc2)c2ccc(Cl)cc2)CC1 (stereo not given) | inactive | inactive |  | inactive | 1.19% | inactive |  |  | inactive | inactive | inactive
7 | Cc1oncc1C(=O)Nc1ccc(C(F)(F)F)cc1 | 2.06 µM (active) |  |  | inactive | 0.653% | inactive | inactive | inactive | inactive | inactive | inactive
8 | CCCC(CCC)C(=O)O | inactive |  | 0.688% (inactive) | inactive | 2.98% | inactive | inactive | inactive | inactive | inactive | inactive
9 | NC(=O)c1cnccn1 | inactive |  | 0.688% (inactive) | inactive | -0.821% | inactive | inactive | inactive | inactive | inactive | inactive
10 | NNCCc1ccccc1 |  |  | 1.5% (inactive) | inactive | 2.04% | inactive | inactive | inactive | inactive | inactive | inactive
11 | O=c1[nH]cnc2[nH]ncc12 | inactive | inactive |  | inactive | 5.19% | inactive | inactive | inactive | inactive | inactive | inactive
12 | Nc1nc2ccc(OC(F)(F)F)cc2s1 |  |  |  | inactive | -4.99% | inactive | inactive | inactive | inactive | inactive | inactive
13 | Cc1[nH]c(=O)c(C#N)cc1-c1ccc2nccn2c1 | inactive |  | 0.25% (inactive) | inactive | 7.27% | inactive | inactive | inactive | inactive | inactive | inactive
14 | CN1CCN(CCCN2c3ccccc3Sc3ccc(C(F)(F)F)cc32)CC1 | inactive |  |  |  |  | inactive | inactive | inactive | inactive | inactive | inactive
15 | N[C@@H]1CONC1=O | inactive | inactive |  | inactive | 10.9% | inactive | inactive | inactive | inactive | inactive | inactive
16 | CCCCNc1cc(C(=O)O)cc(S(N)(=O)=O)c1Oc1ccccc1 | inactive |  | 1.31% (inactive) | inactive | 10.1% | inactive | inactive | inactive | inactive | inactive | inactive
17 | CC(C)NCC(O)COc1ccc(COCCOC(C)C)cc1 (stereo not given) | inactive |  | -0.25% (inactive) | inactive | 3.25% | inactive | inactive | inactive | inactive | inactive | inactive
18 | Cc1cc2c(C(C)C)c(O)c(O)c(C=O)c2c(O)c1-c1c(C)cc2c(C(C)C)c(O)c(O)c(C=O)c2c1O | inactive |  |  |  |  | inactive |  |  |  |  | 
19 | CCOC(=O)C1=C[C@]2(CC)CCCN3CCc4c(n1c1ccccc41)[C@@H]32 | inactive |  | 0.0625% (inactive) | inactive | -5.34% | inactive | inactive | inactive | inactive | inactive | inactive
20 | CCOC(=O)N1CCC(=C2c3ccc(Cl)cc3CCc3cccnc32)CC1 | inactive |  | -10.4% (inactive) |  |  | inactive | inactive |  | inactive | inactive | inactive
21 | Cc1cccc(-c2[nH]c(C(C)(C)C)nc2-c2ccc3nccnc3c2)n1 | inactive |  |  |  |  | inactive |  |  | inactive | inactive | inactive
22 | Cc1ccc(N(CC2=NCCN2)c2cccc(O)c2)cc1 | inactive |  |  | inactive | 4.38% | inactive | inactive | inactive | inactive | inactive | inactive
23 | Cc1cn[nH]c1 | inactive | inactive |  | inactive | 9.47% | inactive | inactive | inactive | inactive | inactive | inactive
24 | Clc1cccc(Cl)c1NC1=NCCN1 | inactive | inactive |  | inactive | 0.846% | inactive | inactive | inactive | inactive | inactive | inactive
25 | OC(CCN1CCCCC1)(c1ccccc1)C1CC2C=CC1C2 (stereo not given) | inactive | inactive |  | inactive | -8.46% | inactive |  |  | inactive | inactive | inactive
26 | O=C(Nc1nc2ccccc2n1CCN1CCOCC1)c1cccc([N+](=O)[O-])c1 | inactive | 8.2 µM (active) |  |  |  | inactive |  |  | inactive | inactive | inactive
27 | C[C@]12CCC(=O)C=C1CC[C@@H]1[C@@H]2[C@@H](O)C[C@@]2(C)[C@H]1CC[C@]2(O)C(=O)CO |  |  |  | 73.1 nM (active) | -7.36% | inactive |  |  | inactive | inactive | inactive
28 | NC[C@H](O)c1ccc(O)c(O)c1 | inactive | inactive |  | inactive | 3.52% | inactive | inactive | inactive | inactive |  | inactive
